Bioassay records: PubChem, Center for Chemical Genomics, University of Michigan
Dicer inh: blocks human Dicer maturation of pre-miR-21; cat-ELCCA pre-miR-21 Dicer processing, chemiluminescence; hits give high values; Q9UPY3; z-score at 25 µM; AID 1347074; actives 6% (n = 47,000); in the data active = z-score above about 3, passing the limit was not always enough;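 also: higher signal means more uncleaved substrate so more Dicer inhibition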
Hits are given with their value; - = inactive. Only a selection was taken, and hits are over-represented in it overall.

SMILES	Dicer inh
CC(C)c1ccc(S(=O)(=O)n2nnc3ccccc32)cc1	-
COC1(OC)C2(Cl)C(Cl)=C(Cl)C1(Cl)[C@H]1[C@@H]2[C@@H](O)C=C[C@H]1O	-
COc1ccc(/C(O)=C2\C(=O)C(=O)N(CCCN(C)C)C2c2ccccc2)cc1 (stereo not drawn)	-
Cc1cc(C)c2c(=O)c(C3C4=C(CC(C)(C)CC4=O)OC4=C3C(=O)CC(C)(C)C4)coc2c1	-
CCCOc1ccc(C2C(C(=O)OCCOC)=C(C)N=C3SCCC(=O)N32)cc1 (stereo not drawn)	-
CC(=O)N1N=C(c2c(-c3ccccc3)c3cc(Cl)ccc3[nH]c2=O)CC1c1ccco1 (stereo not drawn)	-
O=c1oc(-c2ccc(Cl)c(Cl)c2)nn1-c1ncc(C(F)(F)F)cc1Cl	-
COCCOC(=O)C1=C(C)NC2=C(C(=O)CC(c3ccccc3)C2)C1c1ccccc1F (stereo not drawn)	-
COc1ccc(OC)c(N2C(=O)c3cccc4cccc(c34)C2=O)c1	5.7
CCOC(=O)c1cncc(C(=O)OCC)c1	-
Cc1ccc(N2N=C(C(=O)c3cccs3)SC2=C2C(=O)c3ccccc3C2=O)cc1	-
CCCCOC(=O)C1=C(C)NC2=C(C(=O)CCC2)C1c1cccnc1 (stereo not drawn)	-
CCOC(=O)NC(=S)N1C(C)CCCC1C (stereo not drawn)	-
FC(F)(F)Oc1ccccc1NCn1nnc2ccccc21	3.58
CCCC(=O)N(c1ccc2oc(=O)sc2c1)S(=O)(=O)c1ccc(Cl)cc1	-
O=C(O)CCCN1C(=O)C(=O)/C(=C(/O)c2ccccc2)C1c1ccc(Br)cc1 (stereo not drawn)	3.9
Cc1ccc(-c2nc(-n3c(C)ccc3C)sc2C)cc1Cl	-
COc1cc2nc(-c3ccc(C)cc3)oc(=O)c2cc1OC	-
Cc1cc(Cl)cc(C)c1OCCn1ccnc1	-
O=S(=O)(CCc1nc2ccccc2[nH]1)CCc1nc2ccccc2[nH]1	-
CN1c2ccccc2C(=O)/C(=N\Nc2ccccc2C(F)(F)F)S1(=O)=O	-
COc1ccc(Br)cc1C1NC(=O)c2ccccc2N1 (stereo not drawn)	-
Cc1ccc2c(=O)c(C(=O)c3ccccc3Cl)coc2c1	3.8
O=C(Nc1ccc(F)cc1F)c1ccc2ncccc2c1	-
Cc1cccc(NC(c2ccc(O)cc2)c2ccc3ccc(C)nc3c2O)n1 (stereo not drawn)	-
SMILES	Dicer inh
CC1=C(C(=O)OCCOC(C)C)C(c2ccccn2)C2=C(CC(C)(C)CC2=O)N1 (stereo not drawn)	-
CC(C)C(=O)NCc1ccc(Cl)cc1Cl	-
Nc1nc(-c2cccnc2)nn1C(=O)c1ccc(Cl)cc1	-
CC1=C(C(=O)OCc2ccccc2)C(c2cccc(O)c2)C2=C(CC(c3ccccc3)CC2=O)N1 (stereo not drawn)	3
Cc1nn(C(C)(C)C)c(NC(=O)c2ccc(Cl)cc2Cl)c1Br	3.3
O=c1oc(-c2ccc(Br)cc2)nc2scc(-c3cccs3)c12	-
O=[N+]([O-])c1ccc2c(c1)S(=O)(=O)CC2SCCO (stereo not drawn)	-
Cc1cc(Cc2ccc(C(F)(F)F)cc2)c(=O)[nH]n1	3.14
CCCCSC1=C(C#N)C(=O)NC(c2ccccc2O)S1 (stereo not drawn)	-
O=c1oc2ccccc2c2c1ncn2CCN1CCCCC1	-
CCC(OC(=O)CN1C(=O)C(=O)c2ccccc21)C(=O)Nc1sc2c(c1C#N)CCCC2 (stereo not drawn)	-
Cc1c(C)c(C)c(S(=O)(=O)Oc2cc(Cl)cc(Cl)c2)c(C)c1C	-
O=C(O)C1CC(=O)N(c2ccccc2O)C1 (stereo not drawn)	-
COc1cccc(CNCc2ccc3c(c2)OCO3)c1OC	-
Cc1ccc2nc(NC3=NCN(Cc4ccccc4Cl)CN3)nc(C)c2c1	-
C#Cc1cccc(-n2nnc(-c3ccccc3)c2C)c1	-
COc1ccc(S(=O)(=O)N(C(=O)C(C)C)c2ccc3oc(=O)sc3c2)cc1OC	-
CS(=O)(=O)c1sc(C#N)c2c1C(=O)CCC2	-
COc1ccc(OC)c(C(=O)c2ccc(N)cc2)c1	-
Oc1ccccc1-c1ccnc2cc(-c3ccc(Cl)cc3)nn12	3.3
N#Cc1ccc(NS(=O)(=O)c2ccc3ccccc3c2)cc1	-
CCOC(=O)C1=NNC2C(=O)N(c3cccc(Cl)c3)C(=O)C12 (stereo not drawn)	-
O=C(CC1(O)C(=O)N(CCc2ccccc2)c2ccc(Cl)cc21)c1ccc(F)cc1 (stereo not drawn)	-
COC(=O)CSc1nc(C)cc(Oc2ccccc2)n1	3.73
O=C(c1ccc(Br)cc1)N1CC2C3CCC(O3)C2C1 (stereo not drawn)	-
SMILES	Dicer inh
CC(CN1CCOCC1)OC(=O)C1c2ccccc2Oc2ccccc21 (stereo not drawn)	-
O=C(c1ccncc1)N(c1cc2sc(=O)oc2c2ccccc12)S(=O)(=O)c1ccc(F)cc1	-
C#CCOC(=O)c1ccc(S(=O)(=O)N2CCOCC2)cc1	-
CCCNC(=O)O/N=C(\C)c1cc2cc([N+](=O)[O-])ccc2o1	-
C=CCN1C(=O)C(O)(CC(=O)c2ccc(C(C)(C)C)cc2)c2ccccc21 (stereo not drawn)	-
CCOC(=O)COc1cc2c(C(=O)OC(C)C)c(C)oc2cc1Br	-
O=C(Nc1cccnc1)c1cc2n(n1)C(C(F)(F)F)CC(c1ccc(Br)cc1)N2 (stereo not drawn)	4.7
COC(=O)CSc1nc(N)nc(C)c1Cl	-
Cc1nc(N2C(=O)c3oc4ccccc4c(=O)c3C2c2ccc(Cl)cc2)sc1C (stereo not drawn)	-
O=C(Nc1ccccc1)Sc1ccccc1Cl	-
CCOC(=O)C1=C(C)Nc2nnnn2C1c1ccccc1Cl (stereo not drawn)	-
N#Cc1c(-c2ccncc2)[nH]c(=S)[nH]c1=O	3.57
c1ccc(-c2c(-c3ccccc3)n(Cc3ccco3)c3ncnc(NCc4ccco4)c23)cc1	-
CC(C)(C)NC(=S)Nc1cc(C(F)(F)F)cc(C(F)(F)F)c1	-
COc1ccc(CN2CCN(Cc3ccc4c(c3)OCO4)CC2)c(OC)c1	-
Cn1c(=O)c2c(ncn2CC(=O)N2CCCC2)n(C)c1=O	-
CC1CCc2sc3ncnc(N4CCN(CCO)CC4)c3c2C1 (stereo not drawn)	-
Cn1c(-c2ccc(Cl)cc2)n[nH]c1=S	-
CC1=C(C(=O)Nc2ccc(F)cc2)SCCO1	-
O=C(ON(Cc1ccc(Cl)cc1)Cc1ccc(Cl)cc1)c1ccc(Cl)cc1Cl	-
CCOC(=O)c1c(NC(=O)C(C)Oc2ccc(OC)cc2)sc(C)c1C (stereo not drawn)	-
O=C1CC(c2ccc(Cl)cc2)CC2=C1C(c1ccc3c(c1)OCO3)Nc1ccccc1N2 (stereo not drawn)	-
CCC(O)(c1ccccc1)c1ccccc1N (stereo not drawn)	-
O=C(O)c1cccc2cccc(C(=O)O)c12	3.9
Oc1ccc2ncccc2c1C(Nc1ccccn1)c1ccc(Cl)cc1 (stereo not drawn)	-
SMILES	Dicer inh
CC(C)(C)c1ccc(NC(=O)Nc2nnc(C3CC3)s2)cc1	-
O=C1c2oc3ccccc3c(=O)c2C(c2cccc(Cl)c2)N1c1ccccn1 (stereo not drawn)	-
Cc1ccc(Sc2ccc(/C=C3/SC(=S)NC3=O)cc2[N+](=O)[O-])cc1	4.6
COc1oc(-c2ccc(F)cc2)nc1C(F)(F)F	4.7
Cc1nn(-c2ccccc2)c(C)c1C(=O)Oc1ccc(Cl)cc1Cl	-
CCOc1ccc(C(Nc2ccccn2)c2ccc3ccc(C)nc3c2O)cc1C (stereo not drawn)	3.5
Cc1ccc(N2C(=O)C3ON(c4ccccc4)C(c4ccccc4O)C3C2=O)cc1 (stereo not drawn)	-
Cn1c(-c2c(N)n(Cc3ccccc3)c(=O)c3cc([N+](=O)[O-])ccc23)nc2ccccc21	-
S=c1[nH]nc(Cc2n[nH]c(=S)n2-c2ccccc2)n1-c1ccccc1	3.32
O=S(=O)(NCCCn1ccnc1)c1ccc2c(c1)OCCO2	-
N#Cc1nc(COc2cccc(Cl)c2)oc1N1CCCCC1	3.85
c1ccc2c(c1)NC(c1ccc3c(c1)OCCO3)n1cccc1-2 (stereo not drawn)	-
O=c1cc(-c2ccccc2)nc2cc(-c3ccccc3)[nH]n12	-
Oc1ccccc1-c1nc2ccccc2o1	-
O=C(Nc1nc(-c2ccc(F)c(F)c2)cs1)Nc1ccc(Cl)cc1Cl	-
